Sampled rows, rich in hits. Any-hit rate of the full collection: about 0.84%.
PPARg SRC3 recr: PPARgamma agonists recruiting SRC-3 coactivator, primary screen, biochemical. biochemical PPARgamma/SRC-3 coactivator recruitment assay. activation, % at 8 µM. 0.26% of 200,000 active. AID 731, 2007; in the data active = activation above about 23%;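 note: 0% = DMSO and 100% = reference agonist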
Target sequence (P37231 whole entry, looked up): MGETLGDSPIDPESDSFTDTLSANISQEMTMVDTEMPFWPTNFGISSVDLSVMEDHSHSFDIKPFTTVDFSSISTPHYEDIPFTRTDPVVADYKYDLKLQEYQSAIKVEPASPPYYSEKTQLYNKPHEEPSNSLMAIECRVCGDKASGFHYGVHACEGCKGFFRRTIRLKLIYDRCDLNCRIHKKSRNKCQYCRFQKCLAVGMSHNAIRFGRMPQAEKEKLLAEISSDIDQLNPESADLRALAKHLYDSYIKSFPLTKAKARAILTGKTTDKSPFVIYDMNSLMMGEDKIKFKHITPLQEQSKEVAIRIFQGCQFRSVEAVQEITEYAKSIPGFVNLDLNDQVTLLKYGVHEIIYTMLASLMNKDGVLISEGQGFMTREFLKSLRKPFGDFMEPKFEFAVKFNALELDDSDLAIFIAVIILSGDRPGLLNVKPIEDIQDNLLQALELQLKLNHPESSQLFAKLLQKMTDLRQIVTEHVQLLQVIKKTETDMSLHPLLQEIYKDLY
PPARg SRC1 recr: PPARgamma agonists recruiting SRC-1 coactivator, primary screen, biochemical; Peroxisome proliferator-activated receptor gamma (Homo sapiens), P37231; PPARgamma-SRC-1 coactivator recruitment biochemical assay; activation, % at 8 µM; 0.41% of 200,000 active; AID 631, 2007; in the data active = activation above about 19%;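 note: 0% = DMSO and 100% = reference agonist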
SRC3 TRFRET art: TR-FRET detection interference compounds, artefact control for PPARgamma SRC-3 recruitment agonists, biochemical, TR-FRET ratio. TR-FRET artefact counter-screen, PPARgamma/SRC-3 format; stronger effect = higher value. TR-FRET ratio at 8 µM. 0.39% of 99,000 active. AID 1048, 2008
SRC1 TRFRET art: TR-FRET detection interference compounds, primary screen, artefact control for PPARgamma SRC-1 recruitment agonists, biochemical, TR-FRET emission ratio; TR-FRET detection artefact counter-screen; stronger effect = higher value; TR-FRET ratio at 8 µM; 0.34% of 99,000 active; AID 1051, 2008; in the data active = TR-FRET ratio above about 2300
TR-FRET SRC-2 ct: TR-FRET signal artefacts, primary screen, artefact control for PPARgamma SRC-2 agonist project, biochemical; TR-FRET artefact counter-screen; stronger effect = higher value; TR-FRET ratio at 8 µM; 0.4% of 200,000 active; AID 1049, 2008
PPARg SRC2 recr: agonists of PPARg-SRC-2 recruitment, primary screen, biochemical, HTS. activation, % at 8 µM. 0.34% of 200,000 active. PPARgamma LBD-SRC-2 recruitment. AID 1032, 2008. Peroxisome proliferator-activated receptor gamma (Homo sapiens), P37231; in the data active = activation above about 22%;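 note: 0% = vehicle and 100% = reference agonist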
PPARg SRC2 conf: agonists of PPARgamma SRC-2 coactivator recruitment, confirmation, biochemical, HTS; activation, % at 8 µM; 52% of 790 active; biochemical SRC-2 recruitment by PPARgamma; shares compounds with PPARg SRC3 recr; in the data active = activation above about 22%;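 note: 0% = vehicle alone and 100% = reference agonist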
PPARg SRC1 conf: PPARgamma agonists recruiting SRC-1 coactivator, confirmation, biochemical; PPARgamma–SRC-1 coactivator recruitment biochemical assay; AID 1300, 2008; activation, % at 8 µM; shares compounds with PPARg SRC3 recr; 43% of 790 active; in the data active = activation above about 20%;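 note: 0% = vehicle wells and 100% = reference agonist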
PPARg SRC3 ag: PPARgamma-driven SRC-3 coactivator recruitment agonists, confirmation, biochemical | 29% of 790 active | biochemical PPARgamma-SRC-3 coactivator recruitment, agonist mode | AID 1301, 2008 | activation, % at 8 µM | shares compounds with PPARg SRC3 recr; in the data active = activation above about 24%;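 note: 0% = vehicle wells and 100% = reference agonist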
Starred values were filed as active, the others as inactive; . = not tested or not shown. Cut-off read from the data, not from the text of the source, unless noted: active = TR-FRET ratio above about 2000; inactive = the rest.

SMILES	PPARg SRC3 recr	PPARg SRC1 recr	SRC3 TRFRET art	SRC1 TRFRET art	TR-FRET SRC-2 ct	PPARg SRC2 recr	PPARg SRC2 conf	PPARg SRC1 conf	PPARg SRC3 ag
CC(C)(C)c1ccc(C(CC(=O)O)NC(=O)Cc2ccc(F)cc2)cc1 (stereo not drawn)	0	0	1459	1854	1664	-11	.	.	.
Cn1c(CCNC(=O)c2ccccc2F)nnc1SCC(=O)Nc1ccccc1F	2	6	1562	1824	1550	-1	.	.	.
O=S(=O)(c1ccccc1)c1cnn2c(C(F)(F)F)cc(-c3ccc(F)cc3)nc12	5	21*	.	.	1524	4	.	.	.
Cn1cc(Cl)c(-c2n[nH]c(=S)n2-c2ccccc2)n1	21	30*	2184*	2497*	2159*	35*	27*	16	18
CC(=O)c1sc(NC(=O)CCCOc2ccc(Cl)cc2)nc1C	20	22*	2343*	2292	2055*	27*	19	16	12
O=C(Nc1nnc(-c2ccco2)s1)C1CCN(S(=O)(=O)c2ccc(Cl)cc2)CC1	36*	34*	.	.	1816	20	24*	20	14
COc1ccc(C2=NN(C(=O)CN3CCCCC3)C(c3ccc(C)cc3)C2)cc1 (stereo not drawn)	1	2	1434	1708	1498	1	.	.	.
COc1ccc(CC(=O)NNC(=O)CCc2ccccc2)cc1OC	-2	-8	1347	1535	1510	-9	.	.	.
CCCCCCCCNC(=O)/C(C#N)=C/c1ccc(SC)cc1	6	-3	1379	1698	1484	6	.	.	.
O=C1CC(C(=O)Nc2cccc(F)c2)n2ncnc2N1 (stereo not drawn)	1	-2	1520	1744	1781	2	.	.	.
O=C(Nc1nc(-c2ccc(S(=O)(=O)N3CCCC3)cc2)cs1)C1COc2ccccc2O1 (stereo not drawn)	33*	20*	.	.	2533*	22*	34*	27*	20
O=C(NC(=S)Nc1ccccc1O)c1ccc(Cl)cc1Cl	2	0	1557	1787	1571	-1	.	.	.
COc1cc(C2C(C#N)=C(N)Oc3n[nH]c(-c4cccnc4)c32)cc(Br)c1O (stereo not drawn)	-1	0	1550	1912	1533	1	.	.	.
CCOC(=O)c1cc(-c2ccc(N)cc2)sc1N	16	16	.	.	1795	28*	11	8	6
COCCn1c(C)nnc1SCC(=O)Nc1ccccc1[N+](=O)[O-]	3	11	1500	1778	1630	1	.	.	.
CCCSc1nc2c(c(=O)[nH]c(=O)n2C)n1C	15	21*	.	.	1609	10	1	1	1
Cc1ccc(C)c(-n2c3nc(=O)[nH]c(=O)c-3cc3cc([N+](=O)[O-])ccc32)c1	23*	13	1545	1662	1510	-3	11	13	21
CC(=O)OCc1c(C)cc(C)c(/C=C(/C#N)C(N)=O)c1C	-1	2	1441	1555	1566	-11	.	.	.
Cc1ccc(/C(O)=C2\C(=O)C(=O)N(CC(C)O)C2c2ccccn2)cc1 (stereo not drawn)	1	7	1601	1920	1501	1	.	.	.
COc1ccc(/C=C(/C#N)C(=O)Nc2ccccc2C)cc1C(=O)O	4	5	1518	1970	1715	-1	.	.	.
CCn1c(=O)cc(SCC(=O)NCc2cccnc2)c2ccccc21	2	21*	.	.	1938	18	20	14	11
Cc1ccc(C)c(CN2C(=O)C3CCCN3c3ccc(C#N)cc32)c1 (stereo not drawn)	10	0	.	.	1692	1	.	.	.
COc1cc(C2CC(c3cccnc3)=NN2c2ccc(F)cc2)cc(OC)c1OC (stereo not drawn)	7	6	1574	2096	1559	3	.	.	.
CCn1c(=O)cc(SCC(=O)NCc2ccc(C)cc2)c2ccccc21	76*	50*	.	.	3248*	70*	51*	34*	32*
CCOC(=O)c1cccc(NC(=O)CSc2nnc(COc3ccccc3C)o2)c1	7	20*	.	.	1625	5	5	4	3
SMILES	PPARg SRC3 recr	PPARg SRC1 recr	SRC3 TRFRET art	SRC1 TRFRET art	TR-FRET SRC-2 ct	PPARg SRC2 recr	PPARg SRC2 conf	PPARg SRC1 conf	PPARg SRC3 ag
[2H]c1c([2H])c([2H])c(C(=O)c2sc(N3CCCCCC3)nc2-c2ccccc2)c([2H])c1[2H]	28*	13	.	.	1896	17	16	12	10
COc1cc(-c2nc(-c3ccccc3)c(-c3cccs3)[nH]2)cc(OC)c1OC	1	7	.	.	1650	10	.	.	.
CCn1c2ccccc2c2cc(NC(=O)c3cc(OC)c(OC)c(OC)c3)ccc21	13	8	.	.	1668	6	.	.	.
Nn1c(SCc2ccc(Br)cc2)nnc1-c1ccncc1	-2	-1	1608	1862	1559	3	.	.	.
Cn1c(=O)cc(SCC(=O)NCC2CCCO2)c2ccc(Cl)cc21 (stereo not drawn)	112*	63*	.	.	2967*	90*	43*	28*	29*
Cc1nn(C)c(C)c1NC(=O)CSc1nc(-c2ccccc2Cl)nc2c1cnn2-c1ccccc1	14	19*	.	.	1882	-2	4	-2	-2
CN(C)/C=C(\C=O)c1ncc(C(F)(F)F)cc1Cl	0	1	1481	1716	1552	-12	.	.	.
O=C(Nc1nc(-c2ccc(S(=O)(=O)N3CCCCCC3)cc2)cs1)c1ccccc1	8	21*	.	.	2426*	15	52*	39*	33*
Cc1ccc(C(=O)NCCc2ccc(S(=O)(=O)N3CCCC3)cc2)cc1	0	4	1782	1940	1639	0	.	.	.
Cc1ccc(S(=O)(=O)N2CCOCC2)cc1NC(=O)CSc1nnc2cc(C)c3ccccc3n12	3	5	1734	2009	1791	8	.	.	.
Cc1ccc(-n2c(O)c(C=Nc3ccccc3-c3n[nH]c(=S)[nH]c3=O)c3ccccc3c2=O)cc1C	23*	24*	2203*	2325*	2174*	24*	44*	33*	28*
CCOC(=O)c1sc2nc(C)[nH]c(=S)c2c1C	20	25*	2353*	2663*	2175*	35*	30*	23*	21
COc1ccc2nc(C)cc(SCC(=O)NNC(=O)COc3ccc(C)cc3)c2c1	11	16	.	.	1879	16	.	.	.
Cc1ccc(-n2ncc(Br)c(Br)c2=O)cc1	18	16	1996	2278	1799	17	.	.	.

Screening results (PubChem)
